# Source: PubChem BioAssay (NCATS)
# Records with an inconclusive call do not appear. Entries that show only a call come without a potency. Calls of active or inactive are those of the source. Calls come from the whole dose curve; as a rule, active = well fitted cell-killing curve with a large enough effect; inconclusive = small, poorly fitted or top-dose-only effect, or effect the other way; inactive = flat fitted curve, though single readings scatter.
# Experiments:
# Assay in all cases: Primary qHTS to identify gynecologic anti-cancer compounds using libraries of approved drugs and bioactive compounds (AID 1345084); note: nearly all actives have a fitted effect of over 55% in size
# Conditions in all cases: Gynecologic cancer cell panel viability, ATPlite luminescence, 48 h; series mostly up to 57.5 µM
# [1] = tested on: PA-1
# Outline: (§1)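 In this quantitative HTS, cell killing is estimated from loss of ATP-dependent luciferase light. Cells see five compound concentrations over a 48 h exposure.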
# [2] = tested on: SKOV3
# Outline: as §1
# [3] = tested on: Tov-21-G
# Outline: as §1
# [4] = tested on: Tov112D
# Outline: as §1
# Potency is the fitted concentration of half-maximal effect.
SMILES,Potency [1],Potency [2],Potency [3],Potency [4],"activity change, negative = cytotoxicity [1]","activity change, negative = cytotoxicity [2]","activity change, negative = cytotoxicity [3]","activity change, negative = cytotoxicity [4]"
C=C1[C@H]2CC[C@H](C(=O)O)[C@@]23CC[C@H](C3)C1(C)C,inactive,inactive,inactive,inactive,,,,
O=C(Nc1ccc(Cl)cc1)Nc1cccc(-c2cccc(N3CCCC3)n2)c1,inactive,inactive,inactive,inactive,,,,
CC(=O)O[C@@H]1CC[C@@]2(C)C(CC[C@]3(C)C2[C@H](O)C=C2[C@H]4[C@@H](C)[C@H](C)CC[C@]4(C)CC[C@]23C)[C@@]1(C)C(=O)O (stereo not given in full),inactive,inactive,inactive,inactive,,,,
C=C1CCN([C@H](C)[C@](O)(Cn2cncn2)c2ccc(F)cc2F)CC1,inactive,inactive,inactive,inactive,,,,
O=c1cc(NCCCN[C@@H]2CCOc3c(Br)cc(Br)cc32)[nH]c2ccsc12,inactive,inactive,inactive,inactive,,,,
NS(=O)(=O)c1ccc(N2CCN(CC[C@@H]3OCCc4ccccc43)CC2)cc1,inactive,inactive,inactive,inactive,,,,
C/C=C/CCC1Cc2cc(O)c(CCCC)c(O)c2C(=O)O1 (stereo not given),inactive,inactive,inactive,inactive,,,,
O=C(C1CCCCC1)N(CCN1CCN(c2ccccc2O)CC1)c1ccccn1,inactive,inactive,inactive,inactive,,,,
C=C(C(=O)O)[C@@H]1CC=C(CCC(C)=O)[C@@H](C)CC1,inactive,inactive,inactive,inactive,,,,
CCC(C)CNCC(=O)N1CCC2SC=CC2C1COc1cccc(C)c1 (stereo not given),inactive,inactive,inactive,inactive,,,,
O=C(Nc1ncc([N+](=O)[O-])s1)c1ccccc1O,inactive,inactive,inactive,inactive,,,,
CCCCOc1ccc(S(=O)(=O)n2c(C)nc3ccccc32)cc1,inactive,inactive,inactive,inactive,,,,
CNCCCC1(c2ccccc2)OC(C)(C)c2ccccc21 (stereo not given),inactive,inactive,inactive,inactive,,,,
CCC/C=C/c1cc2c(C=O)c(O)c(CC=C(C)C)cc2o1,inactive,inactive,inactive,inactive,,,,
CCN(c1cc(-c2ccc(CN3CCOCC3)cc2)cc(C(=O)NCc2c(C)cc(C)[nH]c2=O)c1C)C1CCOCC1,inactive,inactive,inactive,inactive,,,,
CC(C)NC(=O)N1CC[C@H](N=C2Nc3cc(F)ccc3N(CC(F)F)c3ccc(Cl)cc32)C1,,,,,-24.1% [at 11.6 µM] (inactive),18.3% [at 11.6 µM] (inactive),-31.2% [at 11.6 µM] (inactive),-4.53% [at 11.6 µM] (inactive)
CC1(C)CCCC2(C)C1C(=O)C=C(C(=O)O)C2(O)C(=O)O (stereo not given),inactive,inactive,inactive,inactive,,,,
COc1cc(C(=O)NC(=S)Nc2cccc(NC(=O)c3ccccc3)c2)cc(OC)c1OC,inactive,inactive,inactive,inactive,,,,
COc1cc2ncnc(Oc3ccc(CC(=O)Nc4cnn(C(C)C)c4)cc3)c2cc1OC,inactive,inactive,inactive,inactive,,,,
CC(C)C[C@H](CO)Nc1nc(S[C@@H](C)c2ccccc2)nc2nc(N)sc12,inactive,inactive,inactive,inactive,,,,
COc1cc(CN(CCN)C(=O)c2cccs2)ccc1OCc1ccccc1,inactive,inactive,inactive,inactive,,,,
Cn1ncc(Cl)c1-c1cc(C(=O)N[C@H](CN)Cc2ccc(F)c(F)c2)sc1Cl,inactive,14.1 µM (active),0.891 µM (active),inactive,,,,
CNCCN1CCC(c2cc(CN(C)C(=O)c3cccc(Oc4ccccc4)c3)ccn2)CC1,inactive,inactive,inactive,inactive,,,,
COC(=O)c1cc2c(C(F)(F)F)cc(-c3ccccc3)cc2n1O,inactive,inactive,inactive,inactive,,,,
Cc1cc(C)c(-n2cc(C)c3c(Cl)nc(C)nc32)c(C)c1,inactive,inactive,inactive,inactive,,,,
C#CC(=O)N(c1ccc(OC)cc1OC)C(C(=O)NCC(=O)OCC)c1cccs1 (stereo not given),1.58 µM (active),3.16 µM (active),0.398 µM (active),6.31 µM (active),,,,
CCN1CCC[C@@H]1CNC(=O)c1ccc2c(c1)NC(=O)c1cccc(C)c1S2,inactive,inactive,inactive,inactive,,,,
Cc1c(C(=O)NCc2cccnc2)nn(-c2ccc(Cl)cc2Cl)c1-c1ccc(Cl)cc1,inactive,inactive,inactive,inactive,,,,

SMILES,Potency [1],Potency [2],Potency [3],Potency [4],"activity change, negative = cytotoxicity [1]","activity change, negative = cytotoxicity [2]","activity change, negative = cytotoxicity [3]","activity change, negative = cytotoxicity [4]"
CCNC1(C(N)=O)CN(c2nc(C)nc3c(-c4ccc(Cl)cc4)c(-c4ccccc4Cl)nn23)C1,inactive,inactive,inactive,inactive,,,,
N#Cc1ccc(Nc2nc(-c3ccc(O)cc3O)cs2)cc1C(F)(F)F,8.91 µM (active),8.91 µM (active),5.01 µM (active),7.94 µM (active),,,,
C/C1=C/CCC2=CC(OC2=O)C(C)(C)/C=C/C1=O (stereo not given),8.91 µM (active),12.6 µM (active),8.91 µM (active),20 µM (active),,,,
COc1ccc(CCO[C@@H]2O[C@H](CO[C@H]3OC[C@](O)(CO)[C@H]3O)[C@@H](OC(=O)/C=C/c3ccc(O)c(O)c3)[C@H](O[C@@H]3O[C@@H](C)[C@H](O)[C@@H](O)[C@H]3O)[C@H]2O)cc1OC,inactive,inactive,inactive,inactive,,,,
CC(C)CCNc1ncccc1C(=O)N1CCN(Cc2ccccc2)CC1,inactive,inactive,inactive,inactive,,,,
COc1ccc([C@H](Cc2ccncc2)c2ccccc2)cc1OC1CCCC1,inactive,inactive,inactive,inactive,,,,
O=C(NCc1ccc(OC(F)(F)F)cc1)C1c2c(F)cccc2C(=O)N1CCc1ccccn1 (stereo not given),inactive,inactive,inactive,inactive,,,,
O=S1(=O)CCN(Cc2cc(NCC3CCOCC3)c3[nH]c(-c4ccccc4)cc3c2)CC1,inactive,inactive,inactive,inactive,,,,
Cc1ccc(C2(C(=O)N3CCC(n4nc(-c5ccccc5)oc4=O)CC3)CC2)cc1,inactive,inactive,inactive,inactive,,,,
Cc1ccc(N2CCN(S(=O)(=O)N3CCCCC3)CC2)c(C)c1,inactive,inactive,inactive,inactive,,,,
C=C(C)C1=C[C@@]2(C)C(=CC1=O)CC[C@@H](O)[C@@H]2C,inactive,inactive,inactive,inactive,,,,
C/C=C/[C@@H]1C=C[C@@H]2C[C@H](C)CC[C@H]2[C@]1(C)/C(O)=C1/C(=O)[C@@H](CO)N(C)C1=O,inactive,inactive,inactive,inactive,,,,
C/C=C/C=C/C(=O)O[C@@H]1C=C2COC(=O)[C@]2(O)[C@@]2(C)CCCC(C)(C)[C@H]12,inactive,inactive,inactive,inactive,,,,
C=C1/C(=C/C=C2\CCC[C@@]3(C)C2CCC3[C@H](C)/C=C/[C@@H](O)C2CC2)C[C@@H](O)C[C@@H]1O (stereo not given in full),inactive,inactive,inactive,inactive,,,,
C=CC(C)(C)C12CC3C(=O)N4C(CC5(C(C)(C)C=C)c6ccccc6NC45)C(=O)N3C1Nc1ccccc12 (stereo not given),inactive,inactive,inactive,inactive,,,,
O=C(Nc1ccccc1C(=O)Nc1ccc(CCO)cc1)c1ccc([N+](=O)[O-])cc1,inactive,inactive,inactive,inactive,,,,
COc1cccc(NCCC2(c3ccccc3)CC(C)(C)OC(C)(C)C2)c1,inactive,inactive,inactive,inactive,,,,
COc1ccccc1N1CCN(CC[C@@](C)(C(=O)C2CCCCC2)c2ccccc2)CC1,inactive,inactive,inactive,inactive,,,,
O=S(=O)(Nc1cc(Cl)c(Oc2cnc3ccccc3c2)c(Cl)c1)c1ccc(Cl)cc1Cl,inactive,inactive,inactive,inactive,,,,
C/C=C(\C)C(=O)O[C@H]1C[C@](C)(O)[C@H]2CC=C(C)[C@H]2[C@@H]2OC(=O)[C@H](C)[C@H]21,inactive,inactive,inactive,inactive,,,,
Cc1ccc(N2CCN(CCC3NC(=O)c4ccccc43)CC2)cc1C (stereo not given),inactive,inactive,inactive,inactive,,,,
Clc1ncoc1-c1c[nH]c2ccccc12,inactive,inactive,inactive,inactive,,,,
CC[C@H]1OC(=O)[C@H](C)[C@@H](O[C@H]2C[C@@](C)(OC)[C@@H](O)[C@H](C)O2)[C@H](C)[C@@H](O[C@H]2O[C@H](C)C[C@H](N(C)C)[C@H]2O)[C@](C)(O)C[C@@H](C)C(=O)[C@H](C)[C@@H](O)[C@]1(C)O,inactive,inactive,inactive,inactive,,,,
O=c1[nH]c2cccc(N3CCN(Cc4ccc(-c5ccccc5)cc4)CC3)c2o1,inactive,inactive,inactive,inactive,,,,
O=C(NCC1(c2nc(-c3ccccc3)cs2)CCOCC1)c1cccc(-c2noc(C(F)(F)F)n2)c1,inactive,inactive,inactive,inactive,,,,
CCNC(=O)c1noc(-c2cc(Cl)c(O)cc2O)c1-c1ccc(OC)cc1,0.562 µM (active),2.82 µM (active),0.562 µM (active),0.501 µM (active),,,,
CN(C)CC#CCCC(=O)C(O)(c1ccccc1)C1CCC1 (stereo not given),inactive,inactive,inactive,inactive,,,,
